“And” between values parts separate entries of the source, which are not always exact repeats. Equal entries are not always repeated. The whole screen tested about 5,500 compounds, of which about 2,000 (36%) were called active. Not shown: some 18% with an inconclusive outcome. Cut-off read from the data, not from the text of the source: active = normalized growth mostly below about 0.91 (no sharp cut-off); inconclusive = no clear call, values can overlap the other calls; inactive = mostly above about 0.92. The list shows a part of the results.
Experiment: chemical genetic growth profiling, strain panel (AID 1159580);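 note: tested at 20 µM; growth read once vehicle control cultures reached saturation at 30 °C; 1 = growth at the plate median or of vehicle wells; lower values mean less growth of the strain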
Details: growth OD

Measured: normalized growth

NC/C=C/C(=O)O
inactive: S. cerevisiae deletion strains, locus YJR043C, strain POL32, active compounds read low 1.04 | S. cerevisiae deletion strains, locus YJR075W, strain HOC1, active compounds read low 1.01 | S. cerevisiae deletion strains, locus YKL009W, strain mrt4, active compounds read low 1.03 | S. cerevisiae deletion strains, locus YKL068W, active compounds read low 1.01 | S. cerevisiae deletion strains, locus YKL085W, strain MDH1 (second series), active compounds read low 1.01 | S. cerevisiae deletion strains, locus YKL085W, strain MDH1, active compounds read low 1.01 | S. cerevisiae deletion strains, locus YKL160W, strain elf1, active compounds read low 0.981 | S. cerevisiae deletion strains, locus YKL190W, strain CNB1, active compounds read low 1.02 | S. cerevisiae deletion strains, locus YKR001C, strain vps1, active compounds read low 1.02 | S. cerevisiae deletion strains, locus YKR026C, strain gcn3, active compounds read low 0.987 | S. cerevisiae deletion strains, locus YKR091W, strain srl3, active compounds read low 1.01 | S. cerevisiae deletion strains, locus YLL001W, strain dnm1, active compounds read low 1 | S. cerevisiae deletion strains, locus YLL026W, active compounds read low 1 | S. cerevisiae deletion strains, locus YLL041C, strain sdh2, active compounds read low 1.01 | S. cerevisiae deletion strains, locus YLR027C, strain aat2, active compounds read low 1.01 | S. cerevisiae deletion strains, locus YLR039C, strain RIC1, active compounds read low 1.07 | S. cerevisiae deletion strains, locus YLR058C, strain SHM2, active compounds read low 1.02 | S. cerevisiae deletion strains, locus YLR102C, strain apc9, active compounds read low 1.01 | S. cerevisiae deletion strains, locus YLR221C, strain rsa3, active compounds read low 0.999 | S. cerevisiae deletion strains, locus YLR258W, strain gsy2, active compounds read low 1.02 | S. cerevisiae deletion strains, locus YLR262C, strain YPT6 (second series), active compounds read low 1.01 | S. cerevisiae deletion strains, locus YLR262C, strain YPT6, active compounds read low 1.03 | S. cerevisiae deletion strains, locus YLR268W, strain sec22, active compounds read low 0.98 | S. cerevisiae deletion strains, locus YLR320W, strain mms22, active compounds read low 1.01 | S. cerevisiae deletion strains, locus YLR330W, strain CHS5, active compounds read low 1.01 | S. cerevisiae deletion strains, locus YLR342W, strain FKS1 (second series), active compounds read low 1.11 | S. cerevisiae deletion strains, locus YLR342W, strain FKS1, active compounds read low 1.01 | S. cerevisiae deletion strains, locus YLR357W, strain rsc2, active compounds read low 1.1 | S. cerevisiae deletion strains, locus YLR370C, strain arc18, active compounds read low 1.01 | S. cerevisiae deletion strains, locus YLR371W, strain rom2, active compounds read low 1.02 | S. cerevisiae deletion strains, locus YLR384C, strain iki3, active compounds read low 1.02 | S. cerevisiae deletion strains, locus YLR418C, strain cdc73, active compounds read low 0.943 | S. cerevisiae deletion strains, locus YML016C, strain PPZ1, active compounds read low 1.01 | S. cerevisiae deletion strains, locus YML032C, strain rad52, active compounds read low 1.05 | S. cerevisiae deletion strains, locus YML120C, strain ndi1, active compounds read low 1.01 | S. cerevisiae deletion strains, locus YML124C, strain tub3, active compounds read low 1.01 | S. cerevisiae deletion strains, locus YMR058W, strain fet3, active compounds read low 1.01 | S. cerevisiae deletion strains, locus YMR078C, strain ctf18, active compounds read low 1.02 | S. cerevisiae deletion strains, locus YMR125W, strain sto1, active compounds read low 1.04 | S. cerevisiae deletion strains, locus YMR129W, active compounds read low 0.973 | S. cerevisiae deletion strains, locus YMR205C, strain PFK2, active compounds read low 1.02 | S. cerevisiae deletion strains, locus YMR223W, strain ubp8, active compounds read low 1.04 | S. cerevisiae deletion strains, locus YMR231W, strain pep5, active compounds read low 1.01 | S. cerevisiae deletion strains, locus YMR263W, strain SAP30, active compounds read low 1.01 | S. cerevisiae deletion strains, locus YMR307W, strain GAS1, active compounds read low 1.02 and 0.997 | S. cerevisiae deletion strains, locus YNL067W, strain RPL9B, active compounds read low 1.01 | S. cerevisiae deletion strains, locus YNL071W, strain lat1, active compounds read low 1.01 | S. cerevisiae deletion strains, locus YNL128W, strain TEP1, active compounds read low 0.988 | S. cerevisiae deletion strains, locus YNL153C, strain GIM3, active compounds read low 1.01 and 1.03 | S. cerevisiae deletion strains, locus YNL175C, strain NOP13, active compounds read low 1 | S. cerevisiae deletion strains, locus YNL197C, strain WHI3, active compounds read low 0.996 | S. cerevisiae deletion strains, locus YNL209W, strain ssb2, active compounds read low 1 | S. cerevisiae deletion strains, locus YNL224C, strain SQS1, active compounds read low 1 | S. cerevisiae deletion strains, locus YNL233W, strain BNI4, active compounds read low 1.02 | S. cerevisiae deletion strains, locus YNL248C, strain rpa49, active compounds read low 1.01 | S. cerevisiae deletion strains, locus YNL250W, strain rad50, active compounds read low 1 | S. cerevisiae deletion strains, locus YNL271C, strain bni1, active compounds read low 1.02 | S. cerevisiae deletion strains, locus YNL298W, strain CLA4, active compounds read low 1.01 | S. cerevisiae deletion strains, locus YNL307C, strain MCK1, active compounds read low 1.05 | S. cerevisiae deletion strains, locus YNL322C, strain KRE1 (second series), active compounds read low 1 | S. cerevisiae deletion strains, locus YNL322C, strain KRE1, active compounds read low 1.01 and 1.02 | S. cerevisiae deletion strains, locus YNR049C, strain mso1, active compounds read low 1.01 | S. cerevisiae deletion strains, locus YNR052C, strain pop2, active compounds read low 1.01 | S. cerevisiae deletion strains, locus YOL006C, strain TOP1, active compounds read low 1.04 | S. cerevisiae deletion strains, locus YOL012C, strain htz1 0.927 | S. cerevisiae deletion strains, locus YOL147C, strain pex11, active compounds read low 1.01 | S. cerevisiae deletion strains, locus YOR001W, strain rrp6, active compounds read low 0.99 | S. cerevisiae deletion strains, locus YOR061W, strain CKA2, active compounds read low 1.01 | S. cerevisiae deletion strains, locus YOR069W, strain VPS5, active compounds read low 1.02 | S. cerevisiae deletion strains, locus YOR070C, strain gyp1, active compounds read low 1 | S. cerevisiae deletion strains, locus YOR080W, strain dia2, active compounds read low 1 | S. cerevisiae deletion strains, locus YOR083W, strain WHI5 (second series), active compounds read low 1.02 | S. cerevisiae deletion strains, locus YOR083W, strain WHI5, active compounds read low 0.971 | S. cerevisiae deletion strains, locus YOR106W, strain vam3, active compounds read low 0.991 | S. cerevisiae deletion strains, locus YOR136W, strain idh2, active compounds read low 1.01 | S. cerevisiae deletion strains, locus YOR144C, strain elg1, active compounds read low 1 | S. cerevisiae deletion strains, locus YOR184W, strain ser1, active compounds read low 1.06 | S. cerevisiae deletion strains, locus YOR265W, strain rbl2, active compounds read low 1.01 | S. cerevisiae deletion strains, locus YOR270C, strain vph1, active compounds read low 1.01 | S. cerevisiae deletion strains, locus YOR290C, strain snf2, active compounds read low 0.993 | S. cerevisiae deletion strains, locus YOR316C, strain cot1, active compounds read low 1.02 | S. cerevisiae deletion strains, locus YPL051W, strain arl3, active compounds read low 0.989 | S. cerevisiae deletion strains, locus YPL055C, strain LGE1, active compounds read low 0.952 and 1.01 | S. cerevisiae deletion strains, locus YPL078C, strain atp4, active compounds read low 0.983 | S. cerevisiae deletion strains, locus YPL106C, strain sse1, active compounds read low 1.02 | S. cerevisiae deletion strains, locus YPL240C, strain hsp82, active compounds read low 0.991 | S. cerevisiae deletion strains, locus YPL241C, strain CIN2, active compounds read low 1.02 and 1 | S. cerevisiae deletion strains, locus YPR119W, strain clb2, active compounds read low 1 | S. cerevisiae deletion strains, locus YPR141C, strain kar3, active compounds read low 1.01 | S. cerevisiae deletion strains, locus YPR163C, strain tif3, active compounds read low 1.01 | S. cerevisiae deletion strains, locus YPR167C, strain met16, active compounds read low 1.01 | S. cerevisiae deletion strains, strain wtn01, active compounds read low 0.982 | S. cerevisiae strains, strain wild type, active compounds read low 1.03
